# Assay results reported in article PMC7862700, “An all-to-all approach to the identification of sequence-specific readers for epigenetic DNA modifications on cytosine”.
# Columns and labels:
# Test in all cases: DAPPL (digital affinity profiling via proximity ligation, sequencing); 10 mM Tris-HCl pH 7.5, 50 mM NaCl, 1 mM DTT, 4% glycerol, room temperature, 30 min; GST-TFs on glutathione beads, 16-mer random dsDNA library, 0.1% formaldehyde crosslink after washing; high values mean tight binding
# FLI1 = target: T1, FLI1 (Homo sapiens, UniProt Q01543 1-452); settings: protein: recombinant; tags: N-terminal GST; dsDNA, one strand shown
# T1 sequence: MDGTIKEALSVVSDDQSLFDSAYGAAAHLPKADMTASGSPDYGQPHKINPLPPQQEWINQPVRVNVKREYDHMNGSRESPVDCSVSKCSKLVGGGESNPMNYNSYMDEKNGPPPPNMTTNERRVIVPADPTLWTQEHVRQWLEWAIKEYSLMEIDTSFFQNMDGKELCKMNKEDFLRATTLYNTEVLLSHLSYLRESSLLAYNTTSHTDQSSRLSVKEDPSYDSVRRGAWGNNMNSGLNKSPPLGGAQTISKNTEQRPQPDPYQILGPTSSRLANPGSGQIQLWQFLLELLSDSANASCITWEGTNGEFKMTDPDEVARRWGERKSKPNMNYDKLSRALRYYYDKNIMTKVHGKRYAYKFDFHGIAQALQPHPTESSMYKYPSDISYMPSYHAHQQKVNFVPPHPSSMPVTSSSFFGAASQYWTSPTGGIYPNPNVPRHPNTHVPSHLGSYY
# In short: (§1)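 In yeast, human transcription factors were expressed with a GST fusion, then pulled down on glutathione beads and given DNA barcodes. Pooled with a tag-only sample, they were exposed to 200 nmole of a 16-mer random double-stranded DNA library (Tris/NaCl/DTT/glycerol buffer, room temperature, 30 min), washed, crosslinked with 0.1% formaldehyde, proximity-ligated using BsaI/T4 ligase for 1 h at 37 °C, PCR-amplified and read on an Illumina NextSeq500. Each hexamer's frequency of reads for a factor, divided by the matching frequency for the tag-only sample, gives the binding signal.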
# ELK1 = target: T2, ELK1 (Homo sapiens, UniProt P19419 1-428); settings: protein: recombinant; tags: N-terminal GST; dsDNA, one strand shown
# T2 sequence: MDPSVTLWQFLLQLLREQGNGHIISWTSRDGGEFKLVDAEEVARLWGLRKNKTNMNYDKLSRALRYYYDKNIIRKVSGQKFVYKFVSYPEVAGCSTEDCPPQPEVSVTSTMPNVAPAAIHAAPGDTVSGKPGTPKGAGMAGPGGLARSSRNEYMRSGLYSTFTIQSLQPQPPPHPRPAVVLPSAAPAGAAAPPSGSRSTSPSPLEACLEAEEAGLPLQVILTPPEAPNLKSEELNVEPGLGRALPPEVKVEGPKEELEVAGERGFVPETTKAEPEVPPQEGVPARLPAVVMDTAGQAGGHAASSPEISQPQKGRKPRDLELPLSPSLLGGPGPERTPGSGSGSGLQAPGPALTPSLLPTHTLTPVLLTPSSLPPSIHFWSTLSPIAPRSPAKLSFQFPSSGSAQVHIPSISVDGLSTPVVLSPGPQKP
# In short: as §1
# GABPA = target: T3, GABPA (Homo sapiens, UniProt Q06546 1-454); settings: protein: recombinant; tags: N-terminal GST; dsDNA, one strand shown
# T3 sequence: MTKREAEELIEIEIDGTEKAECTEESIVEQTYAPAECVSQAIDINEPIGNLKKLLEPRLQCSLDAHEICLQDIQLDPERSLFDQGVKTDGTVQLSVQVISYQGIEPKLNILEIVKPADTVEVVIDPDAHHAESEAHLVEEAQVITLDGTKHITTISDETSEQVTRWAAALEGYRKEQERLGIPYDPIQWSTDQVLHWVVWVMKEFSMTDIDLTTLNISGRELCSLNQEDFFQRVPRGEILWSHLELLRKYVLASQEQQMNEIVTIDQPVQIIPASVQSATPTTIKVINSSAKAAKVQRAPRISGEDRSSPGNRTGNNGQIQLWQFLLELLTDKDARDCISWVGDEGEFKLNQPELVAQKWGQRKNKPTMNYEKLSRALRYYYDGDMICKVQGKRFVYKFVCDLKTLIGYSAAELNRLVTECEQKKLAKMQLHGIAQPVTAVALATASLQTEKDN
# In short: as §1
# ERG = target: T4, ERG (Homo sapiens, UniProt P11308 1-479); settings: protein: recombinant; tags: N-terminal GST; dsDNA, one strand shown
# T4 sequence: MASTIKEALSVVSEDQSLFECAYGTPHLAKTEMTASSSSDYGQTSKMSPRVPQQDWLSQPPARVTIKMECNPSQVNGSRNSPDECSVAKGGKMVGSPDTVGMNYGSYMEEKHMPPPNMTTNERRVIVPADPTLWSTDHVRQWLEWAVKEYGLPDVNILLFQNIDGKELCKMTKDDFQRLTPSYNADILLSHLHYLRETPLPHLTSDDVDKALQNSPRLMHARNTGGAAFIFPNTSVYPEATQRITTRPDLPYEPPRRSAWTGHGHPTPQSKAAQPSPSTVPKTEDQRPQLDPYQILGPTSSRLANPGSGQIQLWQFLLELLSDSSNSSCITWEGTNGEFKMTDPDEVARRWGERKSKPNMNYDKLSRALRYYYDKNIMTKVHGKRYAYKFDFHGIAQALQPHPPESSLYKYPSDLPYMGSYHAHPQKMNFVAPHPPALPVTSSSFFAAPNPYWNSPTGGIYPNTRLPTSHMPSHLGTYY
# In short: as §1
# ELF1 = ELF1 (Homo sapiens, UniProt P32519 1-619); settings: protein: recombinant; tags: N-terminal GST; dsDNA, one strand shown
# In short: as §1
# EHF = target: T5, EHF (Homo sapiens, UniProt Q9NZC4 1-300); settings: protein: recombinant; tags: N-terminal GST; dsDNA, one strand shown
# T5 sequence: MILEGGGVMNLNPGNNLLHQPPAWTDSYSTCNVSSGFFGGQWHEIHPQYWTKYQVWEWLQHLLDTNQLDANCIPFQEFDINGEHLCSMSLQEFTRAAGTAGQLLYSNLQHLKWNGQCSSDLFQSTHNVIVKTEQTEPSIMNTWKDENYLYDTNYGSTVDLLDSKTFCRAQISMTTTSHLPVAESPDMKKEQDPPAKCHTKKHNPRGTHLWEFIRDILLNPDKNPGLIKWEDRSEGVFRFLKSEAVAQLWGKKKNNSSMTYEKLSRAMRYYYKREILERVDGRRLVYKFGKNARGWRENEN
# In short: as §1
# SPI1 = SPI1 (Homo sapiens, UniProt P17947 1-270); settings: protein: recombinant; tags: N-terminal GST; dsDNA, one strand shown
# In short: as §1
# SPIB = SPIB (Homo sapiens, UniProt Q01892 1-262); settings: protein: recombinant; tags: N-terminal GST; dsDNA, one strand shown
# In short: as §1
# ELK3 = target: T6, ELK3 (Homo sapiens, UniProt P41970 1-407); settings: protein: recombinant; tags: N-terminal GST; dsDNA, one strand shown
# T6 sequence: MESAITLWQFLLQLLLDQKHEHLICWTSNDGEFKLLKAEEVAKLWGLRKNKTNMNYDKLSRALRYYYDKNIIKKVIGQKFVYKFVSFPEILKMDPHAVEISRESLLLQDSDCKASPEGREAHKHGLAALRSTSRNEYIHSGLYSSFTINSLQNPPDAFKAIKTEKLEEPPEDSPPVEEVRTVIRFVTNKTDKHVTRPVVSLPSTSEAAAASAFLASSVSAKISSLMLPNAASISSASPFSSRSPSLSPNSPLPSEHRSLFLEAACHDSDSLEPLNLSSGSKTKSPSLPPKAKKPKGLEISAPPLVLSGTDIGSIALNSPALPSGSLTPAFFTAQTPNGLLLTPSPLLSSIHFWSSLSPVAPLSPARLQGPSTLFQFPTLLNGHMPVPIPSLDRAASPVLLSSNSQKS
# In short: as §1
# FEV = target: T7, FEV (Homo sapiens, UniProt Q99581 1-238); settings: protein: recombinant; tags: N-terminal GST; dsDNA, one strand shown
# T7 sequence: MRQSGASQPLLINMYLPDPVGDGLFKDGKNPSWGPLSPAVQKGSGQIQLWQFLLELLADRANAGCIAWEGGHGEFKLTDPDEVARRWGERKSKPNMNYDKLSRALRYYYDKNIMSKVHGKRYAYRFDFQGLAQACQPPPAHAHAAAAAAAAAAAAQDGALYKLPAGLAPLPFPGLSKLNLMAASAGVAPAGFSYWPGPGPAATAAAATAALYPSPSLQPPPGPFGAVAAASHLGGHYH
# In short: as §1
# ETV5 = ETV5 (Homo sapiens, UniProt P41161 1-510); settings: protein: recombinant; tags: N-terminal GST; dsDNA, one strand shown
# In short: as §1
# HSF1 = HSF1 (Homo sapiens, UniProt Q00613 1-529); settings: protein: recombinant; tags: N-terminal GST; chain copies: 3; dsDNA, one strand shown
# In short: as §1
# SPIC = target: T8, SPIC (Homo sapiens, UniProt Q8N5J4 1-248); settings: protein: recombinant; tags: N-terminal GST; dsDNA, one strand shown
# T8 sequence: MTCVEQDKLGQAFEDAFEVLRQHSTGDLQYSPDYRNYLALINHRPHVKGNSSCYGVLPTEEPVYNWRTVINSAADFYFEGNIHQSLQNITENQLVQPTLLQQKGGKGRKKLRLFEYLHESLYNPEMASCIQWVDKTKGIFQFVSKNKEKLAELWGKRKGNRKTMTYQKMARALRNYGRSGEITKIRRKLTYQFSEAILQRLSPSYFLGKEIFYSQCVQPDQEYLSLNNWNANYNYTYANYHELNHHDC
# In short: as §1
# ELF4 = ELF4 (Homo sapiens, UniProt Q99607 1-663); settings: protein: recombinant; tags: N-terminal GST; dsDNA, one strand shown
# In short: as §1
# ELK4 = target: T9, ELK4 (Homo sapiens, UniProt P28324-2 1-405); settings: protein: recombinant; tags: N-terminal GST; dsDNA, one strand shown
# T9 sequence: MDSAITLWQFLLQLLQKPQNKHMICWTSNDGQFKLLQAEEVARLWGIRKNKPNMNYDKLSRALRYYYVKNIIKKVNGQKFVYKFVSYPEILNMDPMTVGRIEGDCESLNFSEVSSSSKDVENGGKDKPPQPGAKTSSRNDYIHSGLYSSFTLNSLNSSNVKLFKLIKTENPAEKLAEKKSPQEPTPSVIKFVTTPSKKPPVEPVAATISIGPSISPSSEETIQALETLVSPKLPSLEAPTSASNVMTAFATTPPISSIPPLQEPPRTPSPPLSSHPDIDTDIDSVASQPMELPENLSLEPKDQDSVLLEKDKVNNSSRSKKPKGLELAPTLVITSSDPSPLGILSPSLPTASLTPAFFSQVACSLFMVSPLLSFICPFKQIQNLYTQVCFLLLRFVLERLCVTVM
# In short: as §1
# ETV2 = target: T10, ETV2 (Homo sapiens, UniProt O00321 1-342); settings: protein: recombinant; tags: N-terminal GST; dsDNA, one strand shown
# T10 sequence: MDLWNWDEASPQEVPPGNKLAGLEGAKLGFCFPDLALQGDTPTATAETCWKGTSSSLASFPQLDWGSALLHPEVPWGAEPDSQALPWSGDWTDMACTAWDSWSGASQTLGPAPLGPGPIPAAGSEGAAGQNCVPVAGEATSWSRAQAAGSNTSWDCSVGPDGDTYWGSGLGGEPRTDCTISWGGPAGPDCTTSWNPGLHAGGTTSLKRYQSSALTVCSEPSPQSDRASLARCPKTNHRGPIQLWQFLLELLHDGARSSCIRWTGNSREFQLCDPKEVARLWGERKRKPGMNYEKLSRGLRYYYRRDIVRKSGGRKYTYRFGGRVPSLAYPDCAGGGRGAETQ
# In short: as §1
# ELF3 = target: T11, ELF3 (Homo sapiens, UniProt P78545 1-371); settings: protein: recombinant; tags: N-terminal GST; dsDNA, one strand shown
# T11 sequence: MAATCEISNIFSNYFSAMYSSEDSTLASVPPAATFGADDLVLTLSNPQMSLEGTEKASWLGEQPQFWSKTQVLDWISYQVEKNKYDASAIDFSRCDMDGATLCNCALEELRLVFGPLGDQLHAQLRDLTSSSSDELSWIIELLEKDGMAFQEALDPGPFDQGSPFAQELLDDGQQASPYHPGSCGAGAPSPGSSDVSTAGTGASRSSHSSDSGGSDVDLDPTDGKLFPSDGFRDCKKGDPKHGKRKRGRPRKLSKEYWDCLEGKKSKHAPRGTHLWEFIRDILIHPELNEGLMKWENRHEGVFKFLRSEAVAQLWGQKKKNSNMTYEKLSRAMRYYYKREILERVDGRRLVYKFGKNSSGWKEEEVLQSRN
# In short: as §1
# CRX = CRX (Homo sapiens, UniProt O43186 1-299); settings: protein: recombinant; tags: N-terminal GST; dsDNA, one strand shown
# In short: as §1
# ETV1 = ETV1 (Homo sapiens, UniProt P50549 1-477); settings: protein: recombinant; tags: N-terminal GST; dsDNA, one strand shown
# In short: as §1
# HSF1, sequence (Q00613 whole entry): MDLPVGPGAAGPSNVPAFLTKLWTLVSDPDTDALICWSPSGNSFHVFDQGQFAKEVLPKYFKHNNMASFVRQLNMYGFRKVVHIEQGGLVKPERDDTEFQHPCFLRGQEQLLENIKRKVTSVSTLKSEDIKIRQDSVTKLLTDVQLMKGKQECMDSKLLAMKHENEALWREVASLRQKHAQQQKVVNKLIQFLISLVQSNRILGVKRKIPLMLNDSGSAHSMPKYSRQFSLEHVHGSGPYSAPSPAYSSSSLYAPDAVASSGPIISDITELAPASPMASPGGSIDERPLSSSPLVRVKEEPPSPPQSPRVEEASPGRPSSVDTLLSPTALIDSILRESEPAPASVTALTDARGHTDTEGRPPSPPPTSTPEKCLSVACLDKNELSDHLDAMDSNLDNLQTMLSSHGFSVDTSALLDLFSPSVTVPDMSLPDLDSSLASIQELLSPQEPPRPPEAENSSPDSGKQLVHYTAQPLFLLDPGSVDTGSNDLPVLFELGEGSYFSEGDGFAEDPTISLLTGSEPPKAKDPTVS
# ETV5, sequence (P41161 whole entry): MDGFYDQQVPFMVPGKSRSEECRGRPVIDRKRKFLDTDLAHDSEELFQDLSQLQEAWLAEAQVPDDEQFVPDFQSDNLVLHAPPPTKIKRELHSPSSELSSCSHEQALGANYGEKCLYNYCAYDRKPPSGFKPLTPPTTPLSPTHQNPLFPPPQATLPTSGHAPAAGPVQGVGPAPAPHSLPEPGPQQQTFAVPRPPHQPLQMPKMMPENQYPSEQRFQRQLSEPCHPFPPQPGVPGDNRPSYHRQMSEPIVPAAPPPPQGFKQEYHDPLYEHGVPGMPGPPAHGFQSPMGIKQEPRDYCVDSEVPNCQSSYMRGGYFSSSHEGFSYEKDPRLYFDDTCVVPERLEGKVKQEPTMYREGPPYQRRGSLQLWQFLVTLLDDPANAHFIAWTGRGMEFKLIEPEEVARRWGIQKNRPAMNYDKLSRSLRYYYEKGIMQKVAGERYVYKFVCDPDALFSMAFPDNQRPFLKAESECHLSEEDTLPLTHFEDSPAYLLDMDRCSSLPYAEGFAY
# ETV1, sequence (P50549 whole entry): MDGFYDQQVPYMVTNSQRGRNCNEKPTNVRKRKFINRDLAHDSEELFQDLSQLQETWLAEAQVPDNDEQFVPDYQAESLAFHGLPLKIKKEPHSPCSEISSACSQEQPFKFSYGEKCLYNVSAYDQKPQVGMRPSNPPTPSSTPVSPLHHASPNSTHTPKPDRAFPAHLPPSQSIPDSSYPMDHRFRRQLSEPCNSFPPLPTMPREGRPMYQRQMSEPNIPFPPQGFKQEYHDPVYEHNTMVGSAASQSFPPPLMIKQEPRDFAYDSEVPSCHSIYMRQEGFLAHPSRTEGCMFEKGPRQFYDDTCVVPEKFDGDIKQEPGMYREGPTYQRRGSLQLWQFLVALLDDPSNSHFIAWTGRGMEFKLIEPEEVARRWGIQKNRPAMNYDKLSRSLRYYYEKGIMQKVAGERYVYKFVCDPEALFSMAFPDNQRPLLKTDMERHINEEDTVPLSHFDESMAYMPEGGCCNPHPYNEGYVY
# SPIB, sequence (Q01892 whole entry): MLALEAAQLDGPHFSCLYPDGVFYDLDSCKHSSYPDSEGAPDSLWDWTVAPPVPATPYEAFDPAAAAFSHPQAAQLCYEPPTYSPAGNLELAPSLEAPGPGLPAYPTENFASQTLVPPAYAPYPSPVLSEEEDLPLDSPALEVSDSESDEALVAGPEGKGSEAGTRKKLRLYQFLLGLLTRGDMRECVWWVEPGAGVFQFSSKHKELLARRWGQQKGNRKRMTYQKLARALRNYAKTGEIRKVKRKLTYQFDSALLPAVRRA
# ELF1, sequence (P32519 whole entry): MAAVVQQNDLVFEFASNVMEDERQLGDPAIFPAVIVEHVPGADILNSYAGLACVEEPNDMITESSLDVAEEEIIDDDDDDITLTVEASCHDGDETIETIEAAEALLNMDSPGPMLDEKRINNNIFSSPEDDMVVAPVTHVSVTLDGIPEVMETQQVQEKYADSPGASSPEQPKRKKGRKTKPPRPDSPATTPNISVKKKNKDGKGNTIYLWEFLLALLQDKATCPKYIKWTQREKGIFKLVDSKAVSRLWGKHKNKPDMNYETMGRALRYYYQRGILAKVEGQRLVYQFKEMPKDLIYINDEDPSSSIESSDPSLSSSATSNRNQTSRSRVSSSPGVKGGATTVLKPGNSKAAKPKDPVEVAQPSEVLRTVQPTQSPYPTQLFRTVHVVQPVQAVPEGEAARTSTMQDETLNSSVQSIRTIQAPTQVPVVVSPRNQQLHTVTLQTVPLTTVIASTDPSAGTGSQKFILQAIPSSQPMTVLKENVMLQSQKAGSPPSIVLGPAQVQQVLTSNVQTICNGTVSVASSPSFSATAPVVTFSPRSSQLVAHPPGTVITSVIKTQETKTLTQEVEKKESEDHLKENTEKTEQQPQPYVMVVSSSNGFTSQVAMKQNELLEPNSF
# CRX, sequence (O43186 whole entry): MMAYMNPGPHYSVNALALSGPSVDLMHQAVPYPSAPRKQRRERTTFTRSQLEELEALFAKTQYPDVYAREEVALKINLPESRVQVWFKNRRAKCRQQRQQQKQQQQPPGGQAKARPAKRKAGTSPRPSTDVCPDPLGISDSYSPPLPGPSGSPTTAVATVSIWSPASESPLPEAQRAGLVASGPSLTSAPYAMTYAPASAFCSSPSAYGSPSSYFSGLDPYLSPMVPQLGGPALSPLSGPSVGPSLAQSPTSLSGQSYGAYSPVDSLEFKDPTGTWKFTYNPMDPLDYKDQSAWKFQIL
# ELF4, sequence (Q99607 whole entry): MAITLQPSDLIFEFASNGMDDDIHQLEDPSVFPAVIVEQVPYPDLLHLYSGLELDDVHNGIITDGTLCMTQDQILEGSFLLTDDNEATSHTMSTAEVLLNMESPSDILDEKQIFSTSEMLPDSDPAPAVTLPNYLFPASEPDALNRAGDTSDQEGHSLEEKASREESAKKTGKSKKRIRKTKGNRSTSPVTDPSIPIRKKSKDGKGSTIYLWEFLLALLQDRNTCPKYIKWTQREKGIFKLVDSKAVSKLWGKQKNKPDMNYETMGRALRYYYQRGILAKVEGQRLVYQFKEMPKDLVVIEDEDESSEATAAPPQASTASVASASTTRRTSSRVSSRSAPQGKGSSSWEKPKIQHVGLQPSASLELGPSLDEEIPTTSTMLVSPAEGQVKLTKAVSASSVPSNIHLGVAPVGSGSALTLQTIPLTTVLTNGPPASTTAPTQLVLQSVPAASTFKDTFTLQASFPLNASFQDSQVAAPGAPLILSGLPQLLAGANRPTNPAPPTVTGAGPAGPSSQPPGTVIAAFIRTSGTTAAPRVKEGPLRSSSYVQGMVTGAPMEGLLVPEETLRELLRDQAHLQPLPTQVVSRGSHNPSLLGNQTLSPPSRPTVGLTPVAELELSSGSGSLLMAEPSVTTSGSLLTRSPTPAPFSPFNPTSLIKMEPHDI
sequence,measurement,setting,value
CGTTTT,binding signal,FLI1,"1.16 fold enrichment (6-mer frequency, TF over GST control)"
same,binding signal,ELK1,"1.16 fold enrichment (6-mer frequency, TF over GST control)"
same,binding signal,GABPA,"1.34 fold enrichment (6-mer frequency, TF over GST control)"
same,binding signal,ERG,"1.36 fold enrichment (6-mer frequency, TF over GST control)"
same,binding signal,ELF1,"1.17 fold enrichment (6-mer frequency, TF over GST control)"
same,binding signal,EHF,"1.27 fold enrichment (6-mer frequency, TF over GST control)"
same,binding signal,SPI1,"1.29 fold enrichment (6-mer frequency, TF over GST control)"
same,binding signal,SPIB,"1.32 fold enrichment (6-mer frequency, TF over GST control)"
same,binding signal,ELK3,"1.12 fold enrichment (6-mer frequency, TF over GST control)"
same,binding signal,FEV,"1.19 fold enrichment (6-mer frequency, TF over GST control)"
same,binding signal,ETV5,"1.21 fold enrichment (6-mer frequency, TF over GST control)"
same,binding signal,HSF1,"1.12 fold enrichment (6-mer frequency, TF over GST control)"
same,binding signal,SPIC,"1.29 fold enrichment (6-mer frequency, TF over GST control)"
same,binding signal,ELF4,"1.16 fold enrichment (6-mer frequency, TF over GST control)"
same,binding signal,ELK4,"1.22 fold enrichment (6-mer frequency, TF over GST control)"
same,binding signal,ETV2,"1.35 fold enrichment (6-mer frequency, TF over GST control)"
same,binding signal,ELF3,"1.08 fold enrichment (6-mer frequency, TF over GST control)"
same,binding signal,CRX,"1.04 fold enrichment (6-mer frequency, TF over GST control)"
same,binding signal,ETV1,"1.17 fold enrichment (6-mer frequency, TF over GST control)"
